VACV mCherry inh: inhibitors of vaccinia virus infection (mCherry reporter signal); Vaccinia virus mCherry reporter infection, fluorescence; Potency, µM (titrated, usually from 36.5 µM), inactives show at the highest dose activity change, negative = inhibition, hits mostly inhibitors; 310,000 compounds, 0.63% hits; AID 720579; calls by dose curve; tested in A549 cells; note: potency is the fitted concentration of half-maximal effect; nearly all actives have a fitted effect of over 35% in size
MARV entry inh: inhibitors of Marburg virus binding or cell entry; Marburg virus pseudotyped entry inhibition, cell reporter; Potency, µM (series often up to 37.8 µM), without a hit: top-dose activity change, negative = inhibition, most hits filed as inhibitors; 300,000 compounds, 1.8% hits; AID 540276; calls by dose curve; tested in HEK293 cells; note: potency is the fitted concentration of half-maximal effect
HCV inhibitor: inhibitors of hepatitis C virus infection; Huh7.5.1 HCVcc-Cre infection, luciferase reporter, 44 h; Potency, µM (series often up to 41.8 µM), inactives show at the top dose activity change, negative = inhibition, hits mostly inhibitors; 340,000 compounds, 3.4% hits; active = well fitted inhibition curve with a large enough effect; inconclusive = small, poorly fitted or top-dose-only effect, or another doubt; inactive = no such curve, though single readings can be large or run the other way; note: potency is the fitted concentration of half-maximal effect
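Whole-lifecycle infectious HCVcc-Cre system; cells 1,000/well, compound then virus (~0.5 moi) added 4 h after plating, 44 h culture. Luciferase read 15 sec following 15 min substrate incubation, room temp.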
VACV Venus inh: inhibitors of vaccinia virus (Venus reporter) | 330,000 compounds, 0.46% hits | Potency, µM (top dose mostly 36.5 µM), inactives show at the top dose activity change, negative = inhibition, actives largely listed as inhibitors | Vaccinia virus Venus reporter expression, fluorescence; calls by dose curve; tested in A549 cells; note: potency is the fitted concentration of half-maximal effect; nearly all actives have a fitted effect of over 30% in size
LASV entry inh: inhibitors of Lassa virus binding or cell entry; Potency, µM (top dose mostly 37.9 µM), for the others: at the highest dose activity change, negative = inhibition, most hits filed as inhibitors; AID 540256; 300,000 compounds, 1.2% hits; Lassa virus pseudotype entry inhibition, cell reporter; calls by dose curve; tested in HEK293 cells; note: potency is the fitted concentration of half-maximal effect; nearly all actives have a fitted effect of over 50% in size
HCMV antiviral: human cytomegalovirus inhibition; 410,000 compounds, 4.5% hits; activity change, negative = inhibition, % at 57.5 µM; HFF cells, HCMV-luciferase reporter, 72 h; active compounds read low; AID 1259415; in the data active = activity change below about -60%; inconclusive = no clear call, values can overlap the other calls; inactive = above about -39%
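Cell-based, HFFs, 1000 cells/well, 16 h 37C; cpds in DMSO + HCMV-luc, MOI 1 PFU/cell; 72 h 37C; OneGlo luminescence after 5 min RT; norm. to buffer vs Salinomycin 10uM.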
Active calls of the source: *; i = inactive; ? = inconclusive; nt = no result given; ! = a repeat was not active; [ ] = dose if it differs, or a comment. An excerpt weighted towards active compounds, which were near 7.8% of everything screened. % is set by controls: 0 for no effect and ±100 for the full control effect.

SMILES | VACV mCherry inh | MARV entry inh | HCV inhibitor | VACV Venus inh | LASV entry inh | HCMV antiviral
CN(CCOc1ccccc1)CC(=O)Nc1cccc(C#N)c1 | -7% | -18%[46.1 µM] | 2% | -4% | 2% | -65*
CC(C)c1cccc(-c2ccc3c(c2)S(=O)(=O)c2cccc(C(=O)NCc4ccccc4Cl)c2C3=O)c1 | ? | nt | -4% | 13µM* | nt | nt
CCOc1cc(-c2c(C)c(CC)nc(N)c2C#N)ccc1O | nt | ? | ? | ? | ? | 18
CC(C)(C)OC(=O)N1CCC(c2c(C(=O)NCc3ccccc3)cnn2-c2cccc(F)c2)CC1 | -15% | nt | nt | -9% | 4%[46.1 µM] | -12
COc1ccccc1NC(=S)N(CCCN1CCOCC1)Cc1cn(C)c2ccccc12 | -12% | ? | ? | -23% | -10% | -94*
c1ccc(-c2nnc(CN3CCCc4ccccc43)o2)cc1 | -13% | ? | ? | -6% | 2% | 61
CN1CCN(c2nc(C#N)cc(-c3ccccc3)n2)CC1 | nt | 0% | 10µM* | -24% | 1% | -23
C#Cc1cccc(C(=O)NCc2nc(-c3ccccc3NC(=O)C3CCCO3)oc2C)c1 (stereo not given) | -7% | nt | nt | 1% | nt | nt
N#Cc1cc(NC(=O)c2ccc(Cl)cc2)ccc1Sc1ccccc1 | ? | nt | nt | ? | nt | -83*
O=C(c1ccc(COc2ccc(F)cc2)o1)n1cc(Br)cn1 | nt | 6% | 14% | nt | 3% | 77
COc1ccc(CNC(=O)c2nc(SCc3ccc(C)cc3)ncc2Cl)cc1 | -23% | 15%[46.1 µM] | nt | -24% | ? | -70*
COc1cc2c(cc1OC)C(COc1ccc([N+](=O)[O-])cc1)N(C(C)=O)CC2 (stereo not given) | nt | nt | 10µM* | nt | nt | -38
Cc1cc(C)cc(C(=O)Nc2cccc(NC(=O)c3ccco3)c2)c1 | i | -19% | nt | -15% | 0% | -73*
O=C(c1ccccc1Cl)N1CCN(S(=O)(=O)c2cccs2)CC1 | -3% | 2% | nt | -14% | 17% | 21
COc1ccc(S(=O)(=O)N2CCCC(C(=O)NCc3ccncc3)C2)cc1Cl (stereo not given) | -9% | -5% | -25% | -12% | 16% | -66*
O=C(CN1CCN(c2cccc(C(F)(F)F)c2)CC1)NCc1ccccc1 | -17% | 3% | 8% | -22% | 8.9µM* | 6
COCCn1nnnc1C(c1cccs1)N1CCN(c2cc(C)ccc2C)CC1 (stereo not given) | -11% | 16µM*! | 5% | -27% | ? | -8
CCCSCC(=O)Nc1ncc2c(n1)-c1ccccc1CC2 | i | 8%[46.1 µM] | -21% | -6% | ? | -95*
COc1ccc(OCCn2c(=N)n(CCO)c3ccccc32)cc1 | -20% | ? | -14% | -8% | -27% | -10
O=C(c1ccc(S(=O)(=O)Cc2ccccc2F)c([N+](=O)[O-])c1)N1CCCC1 | -8% | ? | 4% | 2% | -2% | -5
Cc1c(O)ccc(/C=N/Nc2nc(-c3cccnc3)nc3ccccc23)c1O | -29% | nt | 25µM* | -17% | nt | -75*
CCC(Sc1nc2nccnc2c(=O)n1Cc1ccccc1Cl)C(=O)NC1CCCCC1 (stereo not given) | i | nt | nt | -3% | 0%[46.1 µM] | -13
O=C(C1CCN(S(=O)(=O)c2ccccc2F)CC1)N1CCN(Cc2ccc3c(c2)OCO3)CC1 | nt | nt | 13µM* | nt | nt | -33
Cc1c(Cl)sn(-c2ccc(Cl)cc2)c1=O | ? | ? | 2.5µM* | ? | 9.2µM* | -101*
Cn1c(=O)c2c(nc(Oc3ccccc3N)n2C)n(C)c1=O | nt | nt | 6% | nt | nt | 15
SMILES | VACV mCherry inh | MARV entry inh | HCV inhibitor | VACV Venus inh | LASV entry inh | HCMV antiviral
CN1CCN(C(=S)c2ccc(OCC(=O)Nc3cccc(C(F)(F)F)c3)cc2)CC1 | -19%[1.46 µM] | ? | ? | ? | ? | -63*
Cc1cccc(N2CCN(C(c3cccs3)c3nnnn3C(C)(C)C)CC2)c1C (stereo not given) | i | 12µM*! | -6% | 7% | ? | ?
COc1cccc(/C=C2\SC(=S)N(CCCC(=O)N3CCCC3)C2=O)c1 | ? | ? | ? | ? | -24%[46.1 µM] | -112*
CCOc1ccc(NC(=S)NNC(=O)c2cc(Br)ccc2Cl)cc1 | -1% | -29%[46.1 µM] | -11% | -8% | 16% | -22
CC(C)/C=C1\CC/C(=C\c2cccnc2)C1=O | nt | nt | 10% | nt | nt | 7
Cc1nn(-c2ccc(F)cc2)c(C)c1CNC(=O)c1ccc(-n2cc(NC(=O)c3ccoc3)cn2)cc1 | -3% | nt | nt | -1% | nt | nt
CN(CC(=O)Nc1ccccc1Br)C(=O)c1ccccc1OCc1ccc(Cl)cc1 | 0.1µM* | -28% | ? | -35% | ? | -9
COc1cccc(CNC(=S)NC2CCCC2)c1 | -9% | -4% | ? | -7% | 8% | -61*
CC1CCN(C(=O)c2ccc(S(=O)(=O)Cc3ccccc3F)c([N+](=O)[O-])c2)CC1 | i | ? | ? | -17% | ? | -76*
COc1ccccc1OCC(=O)NCC1(N2CCOCC2)CCCCC1 | -9%[7.34 µM] | -15%[46.1 µM] | nt | -8%[7.34 µM] | -11%[46.1 µM] | 106
CCOc1ccc(C2c3[nH]c4ccccc4c3CCN2C(=O)CCC2CCCC2)cc1 (stereo not given) | -15% | nt | nt | 2% | ? | -80*
COc1cc(NC(=O)c2cc3c(=O)oc4ccc(C)cc4c3s2)cc(OC)c1OC | 2% | 29%[46.1 µM] | nt | 3% | 8%[46.1 µM] | -7
CCCC(=O)Nc1nc2ccc(NC(=O)c3ccc(Br)o3)cc2s1 | nt | ? | 7.9µM* | ? | -22% | 20
COc1ccc(CNC(=O)c2ccc(-c3ccccc3)cc2)cc1 | -15%[1.46 µM] | 2% | -23% | -8% | ? | 60
COc1ccc(-c2cn(-c3ccc(C)c(Cl)c3)c(=S)[nH]2)cc1OC | ? | ? | ? | -26% | -15%[46.1 µM] | -66*
CCCSc1nc2c(cnn2-c2ccccc2)c(=O)n1N | i[7.34 µM] | ? | -14% | -5%[7.34 µM] | 8.9µM* | 73
O=C(CNC(=O)c1ccccc1Br)N/N=C/c1cc(Br)ccc1O | nt | nt | ? | nt | nt | 33
CCOC(=O)c1cccc(NC(=O)C(CC(C)C)N2Cc3ccccc3C2=O)c1 (stereo not given) | -15% | nt | nt | -8% | 0%[46.1 µM] | -3
CC(=O)Nc1ccc(NC(=O)c2nc(S(=O)(=O)Cc3ccccc3)ncc2Cl)cc1 | nt | nt | -20% | nt | nt | -86*
CCOC(=O)C1CCN(C(c2ccccc2)c2c(O)cc(C)n(Cc3ccco3)c2=O)CC1 (stereo not given) | -14% | nt | nt | -11% | -2%[46.1 µM] | 8
COc1ccccc1CC(=O)NO | -2% | nt | nt | -7% | nt | nt
COc1ccc(-c2cn(-c3ccc(C)c(C)c3)c(=S)[nH]2)cc1OC | -2% | -2% | ? | -10% | 0% | ?

Compound activity: PubChem, National Center for Advancing Translational Sciences (NCATS)
